Compound activity from PubChem.
VDR inhibitor: blocks the human vitamin D receptor. P11473. VDR-SRC2-3 peptide fluorescence polarization, 2 h. Potency, µM, without a hit: max response, negative = inhibition, most hits filed as inhibitors. 0.93% of 400,000 active; also: % is scaled to controls: 0 for no effect and ±100 for the full control effect
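Fluorescence polarization assay measuring small-molecule disruption of VDR binding to the coregulator peptide SRC2-3. Compounds were pin-transferred (23 nl) into the reagent mix and incubated 2 h at room temperature before reading.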
Pin1 inh: human Pin1 inhibition | Q13526 | Pin1 FP peptide displacement, HiFluor488, 10 min | Potency, µM (titrated, usually from 115 µM), inactives show at the top dose activity, negative = inhibition, hits mostly inhibitors | 0.009% of 390,000 active; active = well fitted inhibition curve with a large enough effect in the polarisation, with a control signal flat, not every such curve was filed as active; inconclusive = small, poorly fitted or top-dose-only effect, or effect the other way, or a change in a side signal; inactive = no such curve, though single readings can be large or run the other way; the % refers to the polarisation; also: % is scaled to controls: 0 for no effect and ±100 for the full control effect
GLS inhibitor: glutaminase GLS (human) inhibition. GLS enzymatic activity, qHTS titration. Potency, µM (doses to about 45.5 µM), inactives show at the highest dose activity change, negative = inhibition, most hits filed as inhibitors. 0.21% of 410,000 active; also: % is scaled to controls: 0 for no effect and ±100 for the full control effect
Target sequence (O94925 whole entry, looked up): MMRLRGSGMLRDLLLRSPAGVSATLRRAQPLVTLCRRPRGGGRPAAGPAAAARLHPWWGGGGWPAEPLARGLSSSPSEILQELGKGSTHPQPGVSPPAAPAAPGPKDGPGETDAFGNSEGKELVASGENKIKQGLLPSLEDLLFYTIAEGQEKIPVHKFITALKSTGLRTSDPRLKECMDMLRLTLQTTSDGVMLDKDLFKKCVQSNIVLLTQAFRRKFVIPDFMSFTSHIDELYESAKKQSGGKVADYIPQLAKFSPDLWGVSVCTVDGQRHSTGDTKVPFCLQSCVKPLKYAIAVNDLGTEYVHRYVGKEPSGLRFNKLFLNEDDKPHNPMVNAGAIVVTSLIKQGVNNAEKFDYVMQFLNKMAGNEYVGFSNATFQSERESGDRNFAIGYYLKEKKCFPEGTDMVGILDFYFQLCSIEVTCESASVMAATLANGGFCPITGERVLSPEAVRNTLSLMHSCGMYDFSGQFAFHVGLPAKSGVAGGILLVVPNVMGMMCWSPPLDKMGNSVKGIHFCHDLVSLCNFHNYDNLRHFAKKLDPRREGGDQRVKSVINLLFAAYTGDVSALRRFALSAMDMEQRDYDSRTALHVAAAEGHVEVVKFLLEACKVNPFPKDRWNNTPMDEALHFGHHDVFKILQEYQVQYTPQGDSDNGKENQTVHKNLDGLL
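hKGA; 45 mM KH2PO4 pH 8.2 + 0.02% Tween-20; cpd via pin tool; 1 mM Gln soln; GluOx/HRP/Amplex Red; RT 30 min; fluor. t0 & final.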
Tb PFK block: inhibitors of T. brucei phosphofructokinase; O15648; T. brucei PFK, ADP-Glo luminescence; Potency, µM (titrated, usually from 57.5 µM), for inactives: top-dose activity, negative = inhibition, usual class: inhibitors; 0.17% of 330,000 active; AID 485367;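 also: 0% = uninhibited 1x PFK enzyme wells and -100% = no-enzyme wells; nearly all actives have a fitted effect of over 60% in size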
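Activity is normalized to no-enzyme wells (full inhibition) and 1.25 nM enzyme wells (no inhibition). Reaction: 0.5 mM F6P, 0.1 mM ATP, 45 min RT, ADP-Glo luminescence; concentration-response curves fitted and classed by quality.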
Tb PGK inh: inhibitors of T. brucei phosphoglycerate kinase | P07378 | PGK/GAPDH coupled, Kinase-Glo luminescence, 60 min | Potency, µM (titrated, usually from 57.5 µM), for inactives: at the highest dose activity change, negative = inhibition, most hits filed as inhibitors | 0.043% of 380,000 active | AID 602233; also: % is scaled to controls: 0 for no effect and ±100 for the full control effect; nearly all actives have a fitted effect of over 60% in size
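Luminescent ATP detection (Kinase-Glo Plus) follows a 60-minute room-temperature incubation, with wells lacking PGK as controls. Buffer: 100 mM TEA (pH 7.6), 5 mM MgCl2, 0.01% Tween-20. Coupling enzyme GAPDH (100 nM final) supplies unstable 1,3-BPG in-well.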
VDR confirm: confirmation of human vitamin D receptor inhibitors; shares compounds with VDR inhibitor; VDR-coactivator inhibition assay, qHTS confirmation; Potency, µM, usual class: inhibitors; 89% of 840 active
VDR FP fluor: confirmation of human VDR-coactivator binding inhibitors, fluorescein label; VDR-coactivator binding, fluorescein fluorescence polarization; AID 602200; Potency, µM (doses to about 57.1 µM), for the others: at the highest dose activity change, negative = inhibition, hits mostly inhibitors; 48% of 840 active; shares compounds with VDR inhibitor
VDR bla: inhibits human VDR in beta-lactamase reporter cells; VDR beta-lactamase reporter cells, FRET ratio; cells co-treated with VDR agonist LG190178; 23% of 840 active; shares compounds with VDR inhibitor; Potency, µM (titrated, usually from 46.1 µM), without a hit: at the highest dose activity change, negative = inhibition, actives largely listed as inhibitors; also: % is scaled to controls: 0 for no effect and ±100 for the full control effect
VDR viability: cell toxicity, VDR inhibitor hit counter-screen; Potency, µM (doses to about 48.3 µM), for the others: at the top dose activity change, negative = cytotoxicity, most hits filed as cytotoxic; 18% of 840 active; shares compounds with VDR inhibitor; cytotoxicity counter-screen, cell viability, qHTS;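 also: plate controls were DMSO for no effect and high-concentration cycloheximide for full effect; nearly all actives have a fitted effect of over 75% in size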
* = called active by the depositor; ! = not confirmed by another sample. A selection: hits, their analogues and other compounds. The true share with any hit is near 1.1%. Unless noted, calls follow the shape of the dose curve; as a rule, active = well fitted curve in the direction sought with a large enough effect; inconclusive = small, poorly fitted or top-dose-only effect, or another doubt; inactive = no such curve, though single readings can be large; an effect the other way counts as inactive or inconclusive. Potency is read from the fitted curve at half-maximal effect.

How did Cc1nn(Cc2ccccc2Cl)c(C)c1C(=O)NCC(c1cccs1)N1CCOCC1 (stereo unspecified) do in these assays?
VDR inhibitor: 3.8%; Pin1 inh: -2.6%; GLS inhibitor: 2.9%; Tb PFK block: 14.0%; Tb PGK inh: 0.9%

How did CS(=O)(=O)c1nc(-c2ccc(F)cc2)cc(C(F)(F)F)n1 do in these assays?
VDR inhibitor: 7.94µM*; Pin1 inh: 0.3%; GLS inhibitor: 0.0%; Tb PFK block: -14.6%; Tb PGK inh: -5.4%; VDR confirm: 18.9*; VDR FP fluor: inconclusive; VDR bla: inconclusive; VDR viability: inconclusive

Results for Oc1ccc(Br)cc1-c1ccnn1-c1ccccc1 ?
VDR inhibitor: 1.3%; Pin1 inh: 0.1%; GLS inhibitor: -0.7%; Tb PFK block: -5.3%; Tb PGK inh: -5.4%

Results for NS(=O)(=O)c1ccc(NC(=O)c2nc(S(=O)(=O)Cc3ccccc3F)ncc2Cl)cc1 ?
VDR confirm: 5.01*; VDR FP fluor: 3.55µM*; VDR bla: inconclusive; VDR viability: 10.7%

How did CCOC(=O)CS(=O)(=O)c1nc(-c2ccccc2)cc(C(F)(F)F)n1 do in these assays?
VDR inhibitor: 20µM*; Pin1 inh: -1.4%; GLS inhibitor: 4.0%; Tb PFK block: -11.2%; Tb PGK inh: 3.0%; VDR confirm: 7.52*; VDR FP fluor: inconclusive; VDR bla: inconclusive; VDR viability: inconclusive

Results for O=C(Cc1ccccc1)NNC(=O)Nc1ccc(Cl)c(Cl)c1 ?
VDR inhibitor: 0.8%; Pin1 inh: -5.2%; GLS inhibitor: -1.0%; Tb PFK block: 0.0%; Tb PGK inh: -4.3%

What do the screens show for `CCn1c(CSc2nnc(-c3ccncc3)n2CCOC)nc2cc(C(=O)O)ccc21`?
VDR inhibitor: 12.6µM*; Pin1 inh: -6.6%; GLS inhibitor: 15.4%; Tb PFK block: 6.5%; Tb PGK inh: -0.1%; VDR confirm: 21.2*; VDR FP fluor: 21.9%; VDR bla: 4.5%; VDR viability: 18.9%

What do the screens show for `Cc1ccc(C)c(-c2ccc(C(=O)O)o2)c1`?
VDR inhibitor: 126µM*

What do the screens show for `O=C(CS)Nc1ccccc1`?
GLS inhibitor: -10.8%

How did COc1cccc(NC(=O)CSc2nc3n[nH]c(C)c3c(=N)n2-c2cccc(OC)c2)c1 do in these assays?
VDR inhibitor: 19.0%; Pin1 inh: 2.1%; GLS inhibitor: -0.8%; Tb PFK block: 0.7%; Tb PGK inh: -4.6%

Results for O=C(O)COc1ccc(Cl)cc1C1CCCCC1 ?
VDR inhibitor: -11.0%; Pin1 inh: -0.1%; GLS inhibitor: 5.5%; Tb PGK inh: 2.8%

How did CCOc1ccc(NC(=O)CC2SC(=O)N(c3ccccc3)C2=O)cc1 (stereo unspecified) do in these assays?
VDR inhibitor: 28.2µM*; Pin1 inh: -0.7%; GLS inhibitor: inconclusive; Tb PFK block: inconclusive; Tb PGK inh: -3.5%; VDR confirm: inconclusive; VDR FP fluor: inconclusive; VDR bla: 28.6%; VDR viability: 14.3%

What do the screens show for `C/C(Cl)=C/Cn1c(SCC(C)C)nc2c1c(=O)[nH]c(=O)n2C`?
VDR inhibitor: 7.1%; Pin1 inh: -8.7%; GLS inhibitor: inconclusive; Tb PFK block: -3.0%; Tb PGK inh: -3.2%

What do the screens show for `COc1cc(OC)c(C2CC(=O)N3CN(C)CSC3=C2C#N)cc1OC` (stereo unspecified)?
VDR inhibitor: inconclusive; Pin1 inh: 1.1%; GLS inhibitor: -4.3%; Tb PFK block: -13.9%; Tb PGK inh: -11.4%

What do the screens show for `CCn1c(CSc2nnc(-c3cccnc3)n2-c2ccccc2C)nc2cc(C(=O)O)ccc21`?
Tb PFK block: -9.1%

Results for CC(=O)c1ccc(N=C2C(=O)Nc3ccccc32)cc1 ?
VDR inhibitor: 3.98µM*; Pin1 inh: 3.0%; GLS inhibitor: 4.3%; Tb PFK block: -11.4%; Tb PGK inh: 16.3%; VDR confirm: 3.36*; VDR FP fluor: 3.55µM*; VDR bla: 15.7%; VDR viability: -6.5%

How did O=C(O)c1ccc(/C=C2\COc3ccccc3C2=O)cc1 do in these assays?
VDR inhibitor: 20µM*; Pin1 inh: -3.4%; GLS inhibitor: 9.4%; Tb PFK block: 2.2%; Tb PGK inh: -6.7%; VDR confirm: 21.2*; VDR FP fluor: 22.4µM*; VDR bla: inconclusive; VDR viability: inconclusive

Results for Cc1ccc(NC(=O)c2nc(S(=O)(=O)Cc3ccccc3F)ncc2Cl)cc1 ?
VDR confirm: 1.58*; VDR FP fluor: 1.41µM*; VDR bla: 16.4µM*; VDR viability: inconclusive

How did O=C(O)c1cc([N+](=O)[O-])c(Sc2nc3ccccc3[nH]2)c([N+](=O)[O-])c1 do in these assays?
VDR inhibitor: inconclusive; Pin1 inh: -10.6%; GLS inhibitor: 5.0%; Tb PFK block: -3.0%

Results for COc1cc(C2CC(=O)N3CN(c4ccccc4C)CSC3=C2C#N)cc(OC)c1OC (stereo unspecified) ?
Tb PFK block: -15.9%

What do the screens show for `Cc1ccc2c(c1)C(=O)C(=O)N2Cc1ccc(C(F)(F)F)cc1`?
VDR inhibitor: 25.1µM*; Pin1 inh: inconclusive; GLS inhibitor: -4.5%; Tb PFK block: -0.1%; Tb PGK inh: inactive; VDR confirm: 16.8*; VDR FP fluor: 10µM*; VDR bla: -9.0%; VDR viability: inconclusive

How did CCc1sc(C(C2C(=O)CC(C)(C)CC2=O)C2C(=O)CC(C)(C)CC2=O)cc1[N+](=O)[O-] do in these assays?
VDR inhibitor: 12.6µM*; Pin1 inh: -1.8%; GLS inhibitor: 7.08µM*; Tb PFK block: -21.4%; Tb PGK inh: 1.6%; VDR confirm: 3.36*; VDR FP fluor: inconclusive; VDR bla: inconclusive; VDR viability: -12.7%

What do the screens show for `O=C(/C=C/c1cccc([N+](=O)[O-])c1)c1ccc2c(c1)OCCO2`?
VDR inhibitor: inconclusive; Pin1 inh: 4.3%; GLS inhibitor: 10.3%; Tb PFK block: -0.6%; Tb PGK inh: inactive; VDR confirm: 12.6*; VDR FP fluor: 12.6µM*; VDR bla: inconclusive; VDR viability: inconclusive

What do the screens show for `CCCCCCC(O)C/C=C/CCCCCCCC(=O)O` (stereo unspecified)?
VDR inhibitor: inconclusive; GLS inhibitor: 8.3%

How did O=[N+]([O-])c1cc(-c2nc(-c3ccncc3)no2)ccc1NCc1ccccc1 do in these assays?
VDR inhibitor: 12.6%; Pin1 inh: 27.0%; GLS inhibitor: 0.2%; Tb PGK inh: -1.7%

What do the screens show for `CN(c1ccccc1)S(=O)(=O)c1ccc(NC(=O)c2nc(S(C)(=O)=O)ncc2Cl)cc1`?
VDR inhibitor: 20µM*; Pin1 inh: 1.6%; GLS inhibitor: -24.9%; Tb PFK block: -23.2%; Tb PGK inh: 8.6%; VDR confirm: 3.77*; VDR FP fluor: 3.55µM*; VDR bla: 3.66µM*; VDR viability: 8.2µM*

How did O=[N+]([O-])/C=C/c1cn(Cc2ccccc2)c2ccccc12 do in these assays?
VDR inhibitor: 14.1µM*; Pin1 inh: 29.0%; GLS inhibitor: 5.0%; Tb PFK block: -4.4%; Tb PGK inh: 9.5%; VDR confirm: 11.9*; VDR FP fluor: inconclusive; VDR bla: inconclusive; VDR viability: inconclusive

What do the screens show for `CC(=O)N[C@@H](CSC/C=C(\C)CCC=C(C)C)C(=O)O`?
VDR inhibitor: 0.1%

What do the screens show for `COc1ccc(NC(=O)c2cc3c(=O)n(Cc4cccnc4)ccc3nc2C)c(OC)c1`?
VDR inhibitor: 13.5%; Pin1 inh: 4.5%; GLS inhibitor: -4.7%; Tb PGK inh: -7.7%

What do the screens show for `COc1ccc(CC(=O)Nc2sccc2C#N)cc1S(=O)(=O)N1CCOCC1`?
VDR inhibitor: -5.2%; Pin1 inh: 2.2%; GLS inhibitor: -13.0%; Tb PFK block: 0.8%; Tb PGK inh: -10.1%
